Rows were chosen to be rich in hits. Some 7.6% of all compounds tested hit in one or more screens of this group.
MCF10A rereplic: DNA re-replication induction in MCF 10a cells; AID 624296; MCF 10A DNA re-replication, Hoechst nuclear intensity, 48 h; hit rate 2.9% among 350,000; Potency, µM (top dose mostly 46.1 µM), most hits filed as activators; further: nearly all actives have a fitted effect of over 50% in size
SW480 rerep: inducers of DNA re-replication in SW480 colon cancer cells. SW480 DNA re-replication, Hoechst DNA content imaging, 48 h. Potency, µM (top dose mostly 46.1 µM), most hits filed as activators. hit rate 1.8% among 340,000; further: nearly all actives have a fitted effect of over 55% in size
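Image-based DNA-content assay: after two days of treatment, nuclei were labelled with the DNA dye Hoechst and imaged, and hits were compounds raising the count of nuclei showing high fluorescence intensity.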
KCNH2 3.1 inh: KCNH2 3.1 (human) potassium channel inhibition | U2OS KCNH2 3.1, thallium flux FluxOr; hits give low values | activity change, % (tested at about 1.8 µM) | hit rate 0.95% among 340,000;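 active means maximum activity change below -70%; inconclusive means maximum activity change from -70% to -50%; inactive means maximum activity change above -50%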;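 further: thallium influx rate constant from kinetic fluorescence after stimulation buffer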
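Measured as rate of thallium-driven FluxOr signal in transduced U2OS cells carrying the 3.1 channel, read kinetically for 2 min upon stimulation; values are rate constants scaled to DMSO control wells.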
KB-V1 cytotox: KB-V1 MDR subline cytotoxicity; hit rate 3.4% among 400,000; Potency, µM (top dose mostly 46.1 µM), usual class: cytotoxic; AID 1347076; KB-V1 MDR cells viability, CellTiter-Glo, 72 h; further: nearly all actives have a fitted effect of over 60% in size
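Readout: CellTiter-Glo luminescence, 10 min after addition. Cells: KB-V1 MDR subline, 72 h at 37 degrees C with compound. Analysis: corrected, normalized data fitted to concentration-effect curves.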
KCNH2 WT inh: KCNH2 (human, wildtype) channel inhibition; Q12809; U2OS, BacMam KCNH2, thallium flux FluxOr; hits give low values; activity change, % at 1.84 µM; hit rate 0.37% among 340,000; AID 720551;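 active means maximum activity change below -70%; inconclusive means maximum activity change between -70% and -50%; inactive means maximum activity change above -50%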
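U2OS cells were transduced with wild-type KCNH2 virus (2.03 x 10^8 / mL) for 4 h at room temperature, then cultured overnight at 37 C. Thallium flux was read with FluxOr dye. Rate constants were normalized to DMSO controls.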
KB-3-1 cytotox: KB-3-1 parental cell cytotoxicity; hit rate 1.4% among 400,000; Potency, µM (highest dose often 46.1 µM), hits mostly cytotoxic; KB-3-1 viability, CellTiter-Glo ATP luminescence, 72 h; AID 1347075; further: nearly all actives have a fitted effect of over 60% in size
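Multi-concentration cytotoxicity screen in KB-3-1 cells grown in DMEM lacking phenol red with 10% FBS. After 72 h at 37 °C with compound, ATP-dependent luminescence was recorded.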
Of the large screens only hits and unclear results are named; the others gave an inactive call. Unless noted, the call rests on the fitted dose curve; in most records, active means well fitted curve in the direction sought with a large enough effect; inconclusive means small, poorly fitted or top-dose-only effect, or another doubt; inactive means no such curve, though single readings can be large; an effect the other way counts as inactive or inconclusive.

Cc1c2n(c3ccccc13)CC/C2=N\O	KB-V1 cytotox 5.2µM, KB-3-1 cytotox inconclusive
CCOC(=O)c1c(C)oc2c1c(C(c1cccnc1)N1CCCCC1)c(O)c1ccccc12 (stereo unspecified)	MCF10A rereplic inconclusive
Cc1ccc(Oc2ccc(S(=O)(=O)N3CCOCC3)cc2C(N)=O)c(-n2nc3ccccc3n2)c1	MCF10A rereplic 4.6µM, SW480 rerep 5.2µM, KB-V1 cytotox 18µM, KB-3-1 cytotox 6.5µM
O=C1OC(Nc2nc(-c3ccc(F)cc3)cs2)c2ccccc21 (stereo unspecified)	MCF10A rereplic 21µM, SW480 rerep 26µM, KB-V1 cytotox inconclusive
CN(C)S(=O)(=O)c1ccc(C(=O)NCCN2C(=O)S/C(=C\c3cccnc3)C2=O)cc1	none
CC(C)OC(=O)c1c(F)c(F)c(N2CCOCC2)c(F)c1F	MCF10A rereplic 3.3µM
COc1ccc(CCn2cnc(=O)c(C#N)c2C)cc1OC	MCF10A rereplic inconclusive
O=C(COc1ccc(Br)cc1Cl)NC1CCCCC1	KB-V1 cytotox 18µM, KB-3-1 cytotox inconclusive
CC1CC(C)CN(C(=O)C2CCN(C(=O)Nc3ccccc3)CC2)C1 (stereo unspecified)	KB-V1 cytotox 20.6µM
Cc1nn(CC(O)COc2ccc3c(c2)CCC3)c(C)c1Br (stereo unspecified)	KB-V1 cytotox inconclusive
O=C(NCC1CCN(Cc2ccccc2F)CC1)Nc1cc(F)ccc1F	none
O=[N+]([O-])c1cccnc1N1CCN(c2ccc(F)cc2)CC1	none
CCCS(=O)(=O)N1CC(=O)N(c2cc(C)ccc2C)C(C)(C(=O)NC2CCCCCC2)C1 (stereo unspecified)	none (no result: MCF10A rereplic, SW480 rerep, KCNH2 3.1 inh, KCNH2 WT inh)
C[n+]1ccc(/C=C/c2ccc(F)cc2)c2ccccc21	none (no result: MCF10A rereplic, SW480 rerep, KCNH2 3.1 inh, KCNH2 WT inh)
CC(C)NC(=O)c1sc2nc3c(c(-c4cccs4)c2c1N)CN(C)CC3	none
Cn1cnnc1SCC(=O)Nc1nc(-c2ccccc2)cs1	none
COc1ccc(NC(=O)CS(=O)CC(=O)Nc2cc(Cl)ccc2OC)cc1 (stereo unspecified)	KB-V1 cytotox 20.6µM
COc1ccc2nc(N)sc2c1	KB-3-1 cytotox inconclusive
O=C(Nc1cc(=O)[nH]c(=O)[nH]1)c1cccc(C(F)(F)F)c1	none
COC(=O)C1(c2ccccc2)NC(c2cccs2)C2C(=O)N(c3ccccc3)C(=O)C21 (stereo unspecified)	KB-V1 cytotox 23.1µM, KB-3-1 cytotox inconclusive
CC1CCCCC1NC(=O)c1ccco1 (stereo unspecified)	none
O=[N+]([O-])c1cccc2c(N3CCCC3)ccnc12	MCF10A rereplic inconclusive, SW480 rerep inconclusive, KB-V1 cytotox inconclusive
CCN(c1ccccc1)S(=O)(=O)c1ccc(C(=O)Nc2nnc(-c3ccco3)o2)cc1	SW480 rerep 23.1µM (no result: KCNH2 WT inh)
Cc1cc(C)n2ncc(C(=O)NCc3ccccc3)c2n1	KCNH2 3.1 inh -87
O=C(Nc1ccc(CN2CCCCC2)cc1)c1sc2ccccc2c1Cl	MCF10A rereplic inconclusive, SW480 rerep inconclusive, KCNH2 3.1 inh -100.1
Cc1cc(NC(=O)CSc2ccc3c(c2)OCCO3)no1	none
CCCNC(=O)c1ccc(N2CCC3(CC2)CC(c2ccccc2)=NO3)c([N+](=O)[O-])c1	KB-3-1 cytotox inconclusive
COCCNC(=O)c1c(N)n(/N=C/c2cccs2)c2nc3ccccc3nc12	MCF10A rereplic inconclusive, SW480 rerep 5.8µM
CCCN(CC(=O)Nc1cc(Cl)ccc1Cl)C(=O)/C=C/c1cc(OC)ccc1OC	MCF10A rereplic 20.6µM, SW480 rerep inconclusive
COc1ccc(CCC(=O)Nc2ccc(N3CCOCC3)c(S(=O)(=O)Nc3ccc(OC)cc3)c2)cc1	none
O=C(c1ccccc1)N1CCN(C(=O)c2ccncc2)CC1	none
Cc1cccc(NC(=O)c2cc(CN3CCOCC3)on2)c1C	none (no result: MCF10A rereplic, SW480 rerep, KCNH2 3.1 inh, KCNH2 WT inh)
CC(=O)Oc1ccc(-c2cccc(C(=O)OCC(=O)N(C)c3ccccc3)c2)cc1	KB-V1 cytotox inconclusive
O=C(Cc1sc(Nc2ccccc2)nc1-c1ccccc1)NCc1ccccc1	MCF10A rereplic inconclusive, SW480 rerep inconclusive, KB-V1 cytotox inconclusive, KB-3-1 cytotox 16µM
